The list is not random: actives were taken first. Their share in the collection is about 11%.
G9a inh – qHTS Assay for Inhibitors of Histone Lysine Methyltransferase G9a. Histone-lysine N-methyltransferase EHMT2 (Homo sapiens), Q96KQ7. Potency, µM (series often up to 102 µM), without a hit: at the highest dose activity, negative = inhibition, usual class: inhibitors. actives 8.8% (n = 350,000). G9a H3K9 monomethylation, AlphaScreen, 2 h. AID 504332, 2011; further: potency means the concentration at half of the fitted maximal effect; on the % scale 0 is the no-effect control and ±100 the full control effect; nearly all actives have a fitted effect of over 75% in size
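Using a bead-based AlphaScreen, monomethylated H3K9 product from 2 h room-temperature reactions (G9a 20 nM, peptide 500 nM, SAM 20 uM) was detected with 0.5 ug/mL rabbit anti-H3K9me1 antibody.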
BAZ2B inh – qHTS Assay for Inhibitors of BAZ2B; actives 4.4% (n = 360,000); AlphaScreen BAZ2B-H3K14Ac peptide displacement; Potency, µM (doses to about 114 µM), without a hit: at the highest dose activity change, negative = inhibition, actives largely listed as inhibitors; Bromodomain adjacent to zinc finger domain protein 2B (Homo sapiens), Q9UIF8; further: potency means the concentration at half of the fitted maximal effect; on the % scale 0 is the no-effect control and ±100 the full control effect; nearly all actives have a fitted effect of over 60% in size
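BAZ2B 50 nM plus b-H3(5-23)K14Ac 50 nM, PBS pH 7.4/0.01% Tween-20, 30 min RT; compound added (max 110 uM), 30 min RT; streptavidin donor/Ni-chelate acceptor beads 10 ug/mL final, 20 min dark; AlphaScreen read.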
JMJD2A Tudor inh – qHTS Assay for Inhibitors of JMJD2A-Tudor Domain | Lysine-specific demethylase 4A (Homo sapiens), O75164 | AID 504339, 2011 | Potency, µM (series often up to 114 µM), inactives show top-dose activity change, negative = inhibition, usual class: inhibitors | actives 4.4% (n = 390,000) | AlphaScreen JMJD2A-Tudor / H3K4me3 peptide binding; further: potency means the concentration at half of the fitted maximal effect; on the % scale 0 is the no-effect control and ±100 the full control effect; nearly all actives have a fitted effect of over 50% in size
Target sequence (O75164 whole entry, looked up, the tested form may be a part): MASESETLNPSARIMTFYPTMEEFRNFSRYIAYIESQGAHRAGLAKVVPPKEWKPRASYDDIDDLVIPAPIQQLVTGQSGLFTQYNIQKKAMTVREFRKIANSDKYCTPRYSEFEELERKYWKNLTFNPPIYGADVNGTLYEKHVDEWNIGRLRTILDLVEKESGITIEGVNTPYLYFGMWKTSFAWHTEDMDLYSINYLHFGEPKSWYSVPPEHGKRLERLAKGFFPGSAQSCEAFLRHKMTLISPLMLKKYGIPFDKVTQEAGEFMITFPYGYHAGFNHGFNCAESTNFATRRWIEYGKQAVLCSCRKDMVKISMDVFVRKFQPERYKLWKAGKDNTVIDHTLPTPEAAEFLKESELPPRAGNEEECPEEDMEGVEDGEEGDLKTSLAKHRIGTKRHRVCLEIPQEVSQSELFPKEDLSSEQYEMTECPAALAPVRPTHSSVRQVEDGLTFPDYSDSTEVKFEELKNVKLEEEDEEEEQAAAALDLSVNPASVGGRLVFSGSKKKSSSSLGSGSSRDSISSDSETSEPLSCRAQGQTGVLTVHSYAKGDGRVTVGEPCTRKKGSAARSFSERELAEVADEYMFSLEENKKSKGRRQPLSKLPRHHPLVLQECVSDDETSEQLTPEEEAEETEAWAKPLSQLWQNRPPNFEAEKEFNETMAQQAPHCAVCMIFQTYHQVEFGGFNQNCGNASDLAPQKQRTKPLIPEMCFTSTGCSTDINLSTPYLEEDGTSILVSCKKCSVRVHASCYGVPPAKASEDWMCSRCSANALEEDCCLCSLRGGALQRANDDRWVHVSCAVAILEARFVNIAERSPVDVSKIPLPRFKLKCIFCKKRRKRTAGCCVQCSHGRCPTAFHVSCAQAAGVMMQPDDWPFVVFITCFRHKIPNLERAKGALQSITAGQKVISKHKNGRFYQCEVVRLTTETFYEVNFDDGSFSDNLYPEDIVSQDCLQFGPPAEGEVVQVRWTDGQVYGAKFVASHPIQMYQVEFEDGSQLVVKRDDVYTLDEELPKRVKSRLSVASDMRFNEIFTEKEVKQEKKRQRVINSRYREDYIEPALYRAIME
PI5P4Ka inh – qHTS for Inhibitors of phosphatidylinositol 5-phosphate 4-kinase (PI5P4K); Phosphatidylinositol 5-phosphate 4-kinase type-2 alpha (Homo sapiens), P48426; PI5P4Kalpha enzyme, ADP-Glo luminescence, 60 min; stronger effect = lower value; max response, %; actives 1.2% (n = 330,000); active means max response of -50% or lower; inconclusive means between -30% and -50%; inactive means -30% or higher; further: value at the top dose of about 77 µM; on the % scale 0 is the no-effect control and ±100 the full control effect
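Quantitative HTS of the MLSMR library against PI5P4Kalpha with substrate. ATP added last at 5 microM final; room temperature, 60 minutes. Remaining ATP depleted, ADP converted and read as luminescence.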
HP1b binding inh – HTS for Inhibitors of HP1-beta Chromodomain Interactions with Methylated Histone Tails; Chromobox protein homolog 1 (Homo sapiens), P83916; AlphaScreen HP1-beta / biotin-H3K9me3 peptide binding; Potency, µM (series often up to 114 µM), for inactives: at the top dose activity change, negative = inhibition, most hits filed as inhibitors; actives 0.56% (n = 390,000); further: potency means the concentration at half of the fitted maximal effect; nearly all actives have a fitted effect of over 70% in size
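AlphaScreen: HP1-beta (50 nM) preformed 30 min with biotin-H3(1-18)K9me3 peptide (50 nM) in PBS pH 7.4, 0.01% Tween-20. Compound added for 30 min at RT, then streptavidin donor/nickel chelate acceptor beads (10 ug/mL) for 30 min.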
L3MBTL1 inh – qHTS Assay for the Inhibitors of L3MBTL1; AID 485360, 2010; Lethal(3)malignant brain tumor-like protein 1 (Homo sapiens), Q9Y468; Potency, µM (highest dose often 57.1 µM), for the others: at the top dose activity, negative = inhibition, usual class: inhibitors; actives 0.66% (n = 230,000); AlphaScreen L3MBTL1–H3K9me1 peptide binding; further: potency means the concentration at half of the fitted maximal effect; on the % scale 0 is the no-effect control and ±100 the full control effect; nearly all actives have a fitted effect of over 60% in size
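AlphaScreen proximity signal between nickel-chelate acceptor and streptavidin donor beads (final 10 ug/mL) reports binding of 50 nM L3MBTL1 to 75 nM biotin-H3 K9me1 peptide; complex incubated with compounds 30 min at room temperature; cefsulodin titration as control.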
The depositor's hits bear a star; [ ] = another dose, or the depositor's remark. Unless noted, the call rests on the fitted dose curve; in most records, active means well fitted inhibition curve with a large enough effect; inconclusive means small, poorly fitted or top-dose-only effect; inactive means no such curve, though single readings can be large or run the other way.

For COCC(C)NC(=O)NC1(C(F)(F)F)Oc2ccc(Cl)cc2O1 (configuration not stated) the results were G9a inh 35µM*, BAZ2B inh 12%, JMJD2A Tudor inh -15%[57.1 µM], PI5P4Ka inh -5, HP1b binding inh 3% and L3MBTL1 inh 0%.
Screening COc1ccc(Nc2cc3n(c(=O)n2)CCc2cc(OC)c(OC)cc2-3)cc1 returned G9a inh -31%[2.33 µM], BAZ2B inh -36%, JMJD2A Tudor inh inconclusive, PI5P4Ka inh -21 and HP1b binding inh 22%.
`CCOc1ccc(C(=O)Nc2ccc(-c3nc4ccccc4s3)c(C)c2)cc1OCC` gave G9a inh 1%[59 µM], BAZ2B inh 0%, JMJD2A Tudor inh -9% and HP1b binding inh 42%.
Cc1nc(N2CCOCC2)c2c(C(=O)N3CCN(c4cccc(C)c4C)CC3)c(C)oc2n1 was read as G9a inh -26%[59 µM], BAZ2B inh 1%[57.1 µM], JMJD2A Tudor inh -21% and HP1b binding inh 37%.
COc1ccccc1N1CCN(c2nc3c(S(=O)(=O)c4ccc(C)c(C)c4)nnn3c3ccc(Cl)cc23)CC1 was read as G9a inh -30%[59 µM], BAZ2B inh -9%, JMJD2A Tudor inh -12% and HP1b binding inh 10%.
For CS(=O)(=O)O/N=C1\CCCCC1c1ccc([N+](=O)[O-])cc1[N+](=O)[O-] (configuration not stated) the results were G9a inh 40µM*, BAZ2B inh -19%, JMJD2A Tudor inh -7%, PI5P4Ka inh 1 and HP1b binding inh 22%.
For COCCNC(=O)C1Nc2ccc(OC(F)(F)F)cc2C2C=CCC12 (configuration not stated) the results were JMJD2A Tudor inh -17%, PI5P4Ka inh 0 and HP1b binding inh 40%.
`Cn1ccc2cc(S(=O)(=O)N3CCCC(C(=O)NCc4ccc(F)cc4)C3)ccc21` (configuration not stated) gave G9a inh 3%[59 µM], BAZ2B inh -2%, JMJD2A Tudor inh -18% and HP1b binding inh 10%[57 µM].
Screening CCCCOc1cc(NCc2ccccc2)c2ncn(C(C)C)c2c1 returned JMJD2A Tudor inh 40µM*, PI5P4Ka inh 1, HP1b binding inh inconclusive and L3MBTL1 inh inconclusive.
`S=c1[nH]nc(-c2cc(-c3ccccc3)n[nH]2)n1/N=C/C=C/c1ccco1` gave G9a inh 1.8µM*, BAZ2B inh inconclusive, JMJD2A Tudor inh inconclusive, PI5P4Ka inh -96*, HP1b binding inh inconclusive and L3MBTL1 inh inconclusive.
Screening O=C(COC(=O)c1ccc[nH]c1=O)Nc1cc(S(=O)(=O)N2CCCCC2)ccc1Cl returned G9a inh -41%, BAZ2B inh 15%, JMJD2A Tudor inh 89µM*, PI5P4Ka inh 1 and HP1b binding inh 39%.
Cn1c(-c2ccco2)n[nH]c1=S was read as G9a inh 4.5µM*, BAZ2B inh -13%, JMJD2A Tudor inh 7.9µM*, PI5P4Ka inh 6, HP1b binding inh 22% and L3MBTL1 inh 8%.
Screening CC(C)CC(=O)NC(=S)Nc1ccc(S(=O)(=O)NC(C)(C)C)cc1 returned G9a inh -15%[59 µM], BAZ2B inh -4%, JMJD2A Tudor inh -9%, PI5P4Ka inh -6, HP1b binding inh 10% and L3MBTL1 inh 3%.
Screening CCCCN(CC)S(=O)(=O)c1ccc(C(=O)Nc2nnc(COC)o2)cc1 returned G9a inh -5%, BAZ2B inh inconclusive, JMJD2A Tudor inh 3%[11.4 µM], PI5P4Ka inh 3, HP1b binding inh -4% and L3MBTL1 inh 14%.
For CCOC(=O)C1=C(C)NC(C)=C(C(=O)OCC)C1c1ccccc1C=CC(=O)OC(C)(C)C the results were G9a inh 68%[59 µM].
CCOC(=O)c1cc(-c2ccco2)nc2c1c(C)nn2CCC#N was read as G9a inh 11µM*, BAZ2B inh -7%, JMJD2A Tudor inh -16%, PI5P4Ka inh -22, HP1b binding inh 25% and L3MBTL1 inh -5%.
COC(=O)[C@@]1(Cc2ccc(OC)cc2)[C@H]2c3cc(C(=O)N4CCCC4)n(Cc4ccc(OC)c(OC)c4)c3C[C@H]2CN1C(=O)c1ccccc1 was read as G9a inh 45µM*, BAZ2B inh inconclusive and L3MBTL1 inh -6%.
Screening O=C1CCC/C1=C/Nc1ccc(Cl)cc1 returned G9a inh -10%, BAZ2B inh -3%, JMJD2A Tudor inh -24%, PI5P4Ka inh 0 and HP1b binding inh 15%.
`Cc1cc(-c2ccc(S(=O)(=O)Nc3ccc(Cl)cc3C)cc2)on1` gave G9a inh inconclusive, BAZ2B inh -2%, JMJD2A Tudor inh 15% and HP1b binding inh 62%.
Cc1nc2nc[nH]n2c(=O)c1NS(=O)(=O)c1ccc(Br)cc1 was read as G9a inh 4%[59 µM], BAZ2B inh -1%, JMJD2A Tudor inh -15% and HP1b binding inh 22%.
CCN(CC)CCCN1C(=O)C(=O)/C(=C(/O)c2ccc(OC)c(Cl)c2)C1c1ccco1 (configuration not stated) was read as G9a inh 45µM*, BAZ2B inh 3% and L3MBTL1 inh 36%.
`CC(=O)N/N=C(\C)CC(=O)Nc1ccc2c(c1)OCCO2` gave G9a inh 45µM*, BAZ2B inh -38%, JMJD2A Tudor inh -15%, PI5P4Ka inh -5, HP1b binding inh 13% and L3MBTL1 inh 0%.
`CCN=C1S/C(=C\c2cn(C(C)=O)nc2-c2ccccc2)C(=O)N1CC` gave G9a inh 16%[59 µM], BAZ2B inh 9%, JMJD2A Tudor inh 1%, HP1b binding inh 28% and L3MBTL1 inh 7%[11.4 µM].
`Cc1ccc(C(=O)O)cc1-c1ccc(C=C2C(=O)c3ccccc3C2=O)o1` gave G9a inh 18µM*, BAZ2B inh 50µM*, JMJD2A Tudor inh inconclusive, PI5P4Ka inh -23, HP1b binding inh 40µM* and L3MBTL1 inh 25µM*.
For O=C(Nc1ccc(N2CCCC2)cc1)c1cc([N+](=O)[O-])ccc1N1CCOCC1 the results were BAZ2B inh inconclusive, JMJD2A Tudor inh 45µM*, PI5P4Ka inh 2 and HP1b binding inh inconclusive.

Assay outcomes (PubChem)
